Records with an inconclusive call do not appear. A call without a number means that no potency is given here. Calls of active or inactive are those of the source. Calls follow the shape of the dose curve; as a rule, active = well fitted cell-killing curve with a large enough effect in the repeat runs; inconclusive = weak or mixed curves, or effect the other way; inactive = flat fitted curve, though single readings scatter.
Experiment: qHTS RealTime-Glo MT Cell Viability Assay in HepG2 cells - 0 hour (AID 1224889); also: nearly all actives have a fitted effect of over 50% in size
Details: RealTime-Glo luminescence; series mostly up to 76.8 µM
Description: U.S. Tox21 Program National Center for Advancing Translational Sciences [NCATS] NIH Chemical Genomics Center [NCGC] U.S. Environmental Protection Agency [EPA] National Institutes of Environmental Health Sciences [NIEHS] National Toxicology Program [NTP] U.S. Food and Drug Administration [FDA] Tox21 Assay Overview: Measure of cell viability is critical in the cell-base assay. Analysis of cell viability is necessary for the characterization of cell responses to cytotoxic drugs and environmental stress. A RealTime-Glo MT Cell Viability Assay to monitor cell viability in real time of continues cell culture during 40 hours of compound treatment was used to screen Tox21 10K library compounds in HepG2 cells. The RealTime-Glo MT Cell Viability Assay is a nonlytic, homogeneous, bioluminescent method to measure cell viability in real time using a simple, plate-based method. The assay involves adding NanoLuc luciferase and a cell-permeant prosubstrate to cells in culture. Viable cells reduce the proprietary prosubstrate to generate a substrate for NanoLuc luciferase. This substrate diffuses from cells into the surrounding culture medium, where it is rapidly used by the NanoLuc Enzyme to produce a luminescent signal. The signal correlates with the number of viable cells, making the assay well suited for cytotoxicity studies.
Tox21 Assay Protocol Summary: The mixture of HepG2 cell suspension and reagents were dispensed at 600cells/6 ul/well in 1536-well tissue culture treated black solid bottom plates using a Multidrop dispenser. After the assay plates were incubated at a 37 C/5% CO2 incubator for 5 hours, 23 nL of compounds dissolved in DMSO, positive and negative controls was transferred to the assay plate by a pintool work station. The plates were incubated at 37 C for 40 hours. The luminescence intensity were measured at 0h, 8h, 16h, 24h, 32h and 40h time points using ViewLux plate reader during compound treatment.

| Structure (SMILES) | Potency | activity change, negative = cytotoxicity |
| --- | --- | --- |
| Nc1nc(-c2ccccc2)c(Br)c(=O)[nH]1 | inactive |  |
| CCC(=O)Oc1ccc2c(c1)CC[C@@H]1[C@@H]2CC[C@@]2(C)[C@H]1C[C@@H](OC(=O)CC)[C@@H]2OC(=O)CC | inactive |  |
| N#Cc1ccccc1O | inactive |  |
| COc1c2occc2c(OC)c2c(=O)cc(C)oc12 | inactive |  |
| CC(=O)CC(=O)OC(C)(C)C | inactive |  |
| Cc1ncc([N+](=O)[O-])n1CC(C)O (stereo not given) | inactive |  |
| O=C[O][Al]([O]C=O)[O]C=O | inactive |  |
| C/C(=C1\CCOC(=O)S1)N(C=O)Cc1cnc(C)nc1N | inactive |  |
| C=CCSSCCC | inactive |  |
| CC(N)CCCC(C)(C)O (stereo not given) | inactive |  |
| CC(CO)(CO)CO | inactive |  |
| CO[C@@]1(NC(=O)Cc2cccs2)C(=O)N2C(C(=O)O)=C(COC(N)=O)CS[C@@H]21 | inactive |  |
| O=NN(CCCl)C(=O)NC1CCCCC1 | inactive |  |
| NCC1(Cc2noc(=O)[nH]2)CCCCC1 | inactive |  |
| O=C1c2ccccc2C(=O)c2cc(Cl)ccc21 |  | 1.38% [at 6.97 µM] (inactive) |
| CCCSSCCC | inactive |  |
| NCc1ccc(S(N)(=O)=O)cc1 | inactive |  |
| CC(C)(C)NC[C@H](O)COc1cccc2c1CCCC2=O | inactive |  |
| CC1=C(O)C(=O)C(C)O1 (stereo not given) | inactive |  |
| C=C(C)c1cccc(C(C)(C)N=C=O)c1 | inactive |  |

| Structure (SMILES) | Potency | activity change, negative = cytotoxicity |
| --- | --- | --- |
| CC(=O)CCc1ccc(OC(C)=O)cc1 | inactive |  |
| CC1CCc2c(N3CCC(O)CC3)c(F)cc3c(=O)c(C(=O)O)cn1c23 (stereo not given) | inactive |  |
| CC(C)[C@H]1CC[C@H](C)C[C@@H]1O | inactive |  |
| c1ccc(B(c2ccccc2)c2ccccc2)cc1 | inactive |  |
| C=CC/C=C/C | inactive |  |
| Cc1c(NC(=O)c2cccnc2)c(=O)n(-c2ccccc2)n1C | inactive |  |
| COS(=O)(=O)O | inactive |  |
| CC1CC(=O)CC(C)(C)C1 (stereo not given) | inactive |  |
| CCCC(=O)OC/C=C(\C)CCC=C(C)C | inactive |  |
| Cn1nnc2c(C(N)=O)ncn2c1=O | inactive |  |
| CN(C)CCOC(=O)C(c1ccccc1)C1(O)CCCC1 (stereo not given) | inactive |  |
| CCN(CC)CCN | inactive |  |
| O=C(NCN1CCOCC1)c1cnccn1 | inactive |  |
| O=C(CCCl)NCCc1ccccc1 | inactive |  |
| CC(O)CC(C)O (stereo not given) | inactive |  |
| CC1(C)Cc2cccc(N)c2O1 | inactive |  |
| CCCCCCCCCCCCCCCCCC#N | inactive |  |
| COC(=O)c1ccccc1C(=O)O | inactive |  |
| c1ccc(-c2nn[nH]n2)cc1 | inactive |  |
| OC[C@H]1O[C@@H](O[C@@H]2[C@@H](CO)O[C@](O)(CO)[C@H]2O)[C@H](O)[C@@H](O)[C@H]1O | inactive |  |

— PubChem BioAssay (Tox21)
